The text below walks through data of article PMC9838217, “Structure of SALL4 zinc finger domain reveals link between AT-rich DNA binding and Okihiro syndrome”.

Numbering of substitutions follows the chain as printed.

What all share (assay): HT-SELEX; high values mean tight binding
Holding throughout (conditions): protein: recombinant; vector His6-GST; dsDNA, one strand shown

The target in one assay is T1, SALL4 ZFC4 WT (HT-SELEX) (Mus musculus, UniProt Q8BX22 870-940).
T1 sequence: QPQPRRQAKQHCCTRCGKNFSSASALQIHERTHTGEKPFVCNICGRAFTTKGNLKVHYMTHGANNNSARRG
The procedure, abridged: (§1)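 Library DNA (1.5 µg in cycle one, 200 ng in later cycles) was incubated with 1 µg of purified recombinant mouse SALL4 zinc finger cluster 4, residues 870–940, in 100 µl buffer (10 mM Tris–HCl pH 7.5, 50 mM NaCl, poly(dI-dC), DTT) at room temperature for 10 min. Up to 6 rounds of Ni2+ bead capture, washing, PCR amplification and reselection were run in triplicate. Reads from MiSeq sequencing were scanned for 6-mers. For each canonical k-mer, binding signal is its read fraction as fold change versus the original random library.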

For assay [1], the target named is T2, SALL4 ZFC4 R900W (HT-SELEX) (Mus musculus, UniProt Q8BX22 870-940, R900W).
T2 sequence: T1 sequence with R31W
The procedure, abridged:
as §1

Assay [2] concerns the target T3, SALL4 ZFC4 G921D (HT-SELEX) (Mus musculus, UniProt Q8BX22 870-940, G921D).
T3 sequence: T1 sequence with G52D
The procedure, abridged:
as §1

As for CGTAGC, the binding signal in the assay with SALL4 ZFC4 WT (HT-SELEX) was 0.305 ± 0.0314 fold-change vs cycle 0; in assay [1] it was 0.356 ± 0.00868 fold-change vs cycle 0; in assay [2] it was 0.479 ± 0.0718 fold-change vs cycle 0.
As to AAGTCT, the binding signal with SALL4 ZFC4 WT (HT-SELEX) was determined as 1.259 ± 0.00421 fold-change vs cycle 0; in assay [1], 1.4 ± 0.0184 fold-change vs cycle 0; in assay [2], 1.38 ± 0.0691 fold-change vs cycle 0.
Taken in the same sequence, the figures for AATTGG were 1.07 ± 0.0351 fold-change vs cycle 0, 1.15 ± 0.0596 fold-change vs cycle 0 and 1.19 ± 0.036 fold-change vs cycle 0.
Taken in the same sequence, the figures for ATATGA were 3.11 ± 0.303 fold-change vs cycle 0, 2.07 ± 0.156 fold-change vs cycle 0 and 1.85 ± 0.196 fold-change vs cycle 0.
On the same counts, the results for ACCCAA are 0.736 ± 0.034 fold-change vs cycle 0, 0.839 ± 0.0217 fold-change vs cycle 0 and 0.873 ± 0.0335 fold-change vs cycle 0.
CCTATC: the figures for the binding signal (with SALL4 ZFC4 WT (HT-SELEX); in assay [1]; in assay [2]) were 0.811 ± 0.0304 fold-change vs cycle 0, 0.939 ± 0.00665 fold-change vs cycle 0 and 0.994 ± 0.0224 fold-change vs cycle 0, respectively.
On to ATGATA, for which the binding signal with SALL4 ZFC4 WT (HT-SELEX) was found to be 2.72 ± 0.227 fold-change vs cycle 0; in assay [1], 2.14 ± 0.0867 fold-change vs cycle 0; in assay [2] it was 1.86 ± 0.153 fold-change vs cycle 0.
On the same counts, the results for AGGAGA are 0.932 ± 0.027 fold-change vs cycle 0, 1.09 ± 0.059 fold-change vs cycle 0 and 1.06 ± 0.044 fold-change vs cycle 0.
Taken in the same sequence, the figures for ATTAAT were 6.27 ± 0.662 fold-change vs cycle 0, 2.77 ± 0.256 fold-change vs cycle 0 and 2.34 ± 0.327 fold-change vs cycle 0.
On the same counts, the results for GTAAAC are 1.27 ± 0.0422 fold-change vs cycle 0, 1.39 ± 0.0625 fold-change vs cycle 0 and 1.32 ± 0.0873 fold-change vs cycle 0.
With AATGGT, the binding signal in the assay with SALL4 ZFC4 WT (HT-SELEX) is 1.28 ± 0.0798 fold-change vs cycle 0; in assay [1] it was 1.35 ± 0.0595 fold-change vs cycle 0; in assay [2] it was 1.32 ± 0.061 fold-change vs cycle 0.
For the sequence AAATCG, the binding signal with SALL4 ZFC4 WT (HT-SELEX) amounted to 0.874 ± 0.0288 fold-change vs cycle 0; in assay [1] it was 0.918 ± 0.0124 fold-change vs cycle 0; in assay [2], 1.02 ± 0.0396 fold-change vs cycle 0.
For the sequence AATTAC, the binding signal was found to be 2.12 ± 0.116 fold-change vs cycle 0 with SALL4 ZFC4 WT (HT-SELEX), 2 ± 0.127 fold-change vs cycle 0 in assay [1] and 1.82 ± 0.181 fold-change vs cycle 0 in assay [2].
Taken in the same sequence, the figures for CAGAAA were 1.12 ± 0.0595 fold-change vs cycle 0, 1.18 ± 0.0406 fold-change vs cycle 0 and 1.15 ± 0.0688 fold-change vs cycle 0.
On the same counts, the results for CAATCG are 0.623 ± 0.00929 fold-change vs cycle 0, 0.726 ± 0.0311 fold-change vs cycle 0 and 0.821 ± 0.0438 fold-change vs cycle 0.
On the same counts, the results for ACCGTC are 0.344 ± 0.0295 fold-change vs cycle 0, 0.418 ± 0.0372 fold-change vs cycle 0 and 0.528 ± 0.0646 fold-change vs cycle 0.
Regarding CATACG, the binding signal in the assay with SALL4 ZFC4 WT (HT-SELEX) was 0.727 ± 0.0223 fold-change vs cycle 0; in assay [1], 0.792 ± 0.0487 fold-change vs cycle 0; in assay [2], 0.858 ± 0.0517 fold-change vs cycle 0.
Taken in the same sequence, the figures for AAGAAA were 2.03 ± 0.13 fold-change vs cycle 0, 2.08 ± 0.193 fold-change vs cycle 0 and 1.78 ± 0.233 fold-change vs cycle 0.
Taken in the same sequence, the figures for AGATAC were 1.32 ± 0.0304 fold-change vs cycle 0, 1.44 ± 0.052 fold-change vs cycle 0 and 1.4 ± 0.118 fold-change vs cycle 0.
On the same counts, the results for AATGGA are 1.38 ± 0.0388 fold-change vs cycle 0, 1.47 ± 0.0617 fold-change vs cycle 0 and 1.39 ± 0.0841 fold-change vs cycle 0.
As to ACTGAA, the binding signal worked out at 1.38 ± 0.0494 fold-change vs cycle 0 with SALL4 ZFC4 WT (HT-SELEX), 1.5 ± 0.11 fold-change vs cycle 0 in assay [1] and 1.39 ± 0.103 fold-change vs cycle 0 in assay [2].
As to CGTATA, the values for the binding signal (in the assay with SALL4 ZFC4 WT (HT-SELEX); in assay [1]; in assay [2]) were 1.19 ± 0.0262 fold-change vs cycle 0, 1.2 ± 0.0145 fold-change vs cycle 0 and 1.18 ± 0.0335 fold-change vs cycle 0, respectively.
On the same counts, the results for TAATGA are 2.15 ± 0.16 fold-change vs cycle 0, 2.16 ± 0.14 fold-change vs cycle 0 and 1.9 ± 0.22 fold-change vs cycle 0.
Taken in the same sequence, the figures for AAAGGC were 0.475 ± 0.0422 fold-change vs cycle 0, 0.571 ± 0.0175 fold-change vs cycle 0 and 0.688 ± 0.0599 fold-change vs cycle 0.
Taken in the same sequence, the figures for CGAGTA were 0.742 ± 0.0199 fold-change vs cycle 0, 0.848 ± 0.0261 fold-change vs cycle 0 and 0.87 ± 0.0313 fold-change vs cycle 0.
For the sequence CCATAG, the figures for the binding signal (in the assay with SALL4 ZFC4 WT (HT-SELEX); in assay [1]; in assay [2]) were 0.841 ± 0.0326 fold-change vs cycle 0, 0.91 ± 0.0505 fold-change vs cycle 0 and 0.94 ± 0.039 fold-change vs cycle 0, respectively.
On the same counts, the results for CAATCC are 0.816 ± 0.0436 fold-change vs cycle 0, 0.939 ± 0.0312 fold-change vs cycle 0 and 0.973 ± 0.0236 fold-change vs cycle 0.
On the same counts, the results for CGAGGA are 0.409 ± 0.0195 fold-change vs cycle 0, 0.5 ± 0.0275 fold-change vs cycle 0 and 0.587 ± 0.0701 fold-change vs cycle 0.
On the same counts, the results for CAAAGA are 1.18 ± 0.0383 fold-change vs cycle 0, 1.34 ± 0.0673 fold-change vs cycle 0 and 1.28 ± 0.0399 fold-change vs cycle 0.
Consider GACAAA, for which the figures for the binding signal (with SALL4 ZFC4 WT (HT-SELEX); in assay [1]; in assay [2]) were 0.966 ± 0.023 fold-change vs cycle 0, 1.08 ± 0.0338 fold-change vs cycle 0 and 1.1 ± 0.0293 fold-change vs cycle 0, respectively.
Taken in the same sequence, the figures for ATAAGG were 1.55 ± 0.0418 fold-change vs cycle 0, 1.63 ± 0.0717 fold-change vs cycle 0 and 1.46 ± 0.077 fold-change vs cycle 0.
Taken in the same sequence, the figures for CGTAAA were 1 ± 0.0348 fold-change vs cycle 0, 1.08 ± 0.0147 fold-change vs cycle 0 and 1.05 ± 0.0379 fold-change vs cycle 0.
ACTACG: the binding signal with SALL4 ZFC4 WT (HT-SELEX) worked out at 0.659 ± 0.026 fold-change vs cycle 0; in assay [1], 0.728 ± 0.025 fold-change vs cycle 0; in assay [2], 0.821 ± 0.0676 fold-change vs cycle 0.
Consider ACGTAT, for which the binding signal came to 1.2 ± 0.0268 fold-change vs cycle 0 in the assay with SALL4 ZFC4 WT (HT-SELEX), 1.28 ± 0.0492 fold-change vs cycle 0 in assay [1] and 1.23 ± 0.0551 fold-change vs cycle 0 in assay [2].
Taken in the same sequence, the figures for CCTGTA were 0.809 ± 0.0421 fold-change vs cycle 0, 0.915 ± 0.0586 fold-change vs cycle 0 and 0.974 ± 0.0591 fold-change vs cycle 0.
On the same counts, the results for CGTACC are 0.409 ± 0.0203 fold-change vs cycle 0, 0.467 ± 0.0146 fold-change vs cycle 0 and 0.564 ± 0.0582 fold-change vs cycle 0.
Taken in the same sequence, the figures for CACTCG were 0.397 ± 0.0122 fold-change vs cycle 0, 0.459 ± 0.00566 fold-change vs cycle 0 and 0.562 ± 0.0414 fold-change vs cycle 0.
In the case of ACTAAT, the binding signal amounted to 2.16 ± 0.0523 fold-change vs cycle 0 with SALL4 ZFC4 WT (HT-SELEX), 2.13 ± 0.102 fold-change vs cycle 0 in assay [1] and 1.86 ± 0.174 fold-change vs cycle 0 in assay [2].
On the same counts, the results for ATTTCG are 1.02 ± 0.0756 fold-change vs cycle 0, 0.985 ± 0.0219 fold-change vs cycle 0 and 1.06 ± 0.0262 fold-change vs cycle 0.
Taken in the same sequence, the figures for ACCTCT were 0.859 ± 0.0231 fold-change vs cycle 0, 0.978 ± 0.0308 fold-change vs cycle 0 and 1.02 ± 0.0211 fold-change vs cycle 0.
Taken in the same sequence, the figures for ATTGAG were 1.27 ± 0.0638 fold-change vs cycle 0, 1.38 ± 0.0358 fold-change vs cycle 0 and 1.36 ± 0.122 fold-change vs cycle 0.
Turning to AAGGAC, the binding signal with SALL4 ZFC4 WT (HT-SELEX) turned out to be 0.805 ± 0.0174 fold-change vs cycle 0; in assay [1], 0.941 ± 0.0375 fold-change vs cycle 0; in assay [2], 0.9757 ± 0.00429 fold-change vs cycle 0.
